Measurements from the supplement of paper PMC7156485.
Structures can show the parent of a compound that is named as a salt. ± gives the standard deviation of the averaged measurements.

Assays:
Settings in all cases: concentration: 10 µM; 24 h
HCC1569 [1] = assay: cell number relative to DMSO (% of DMSO); higher = more cells (less growth inhibition / toxicity)
Procedure, shortened: (§1)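 H1.0 nuclear intensity or cell number is stated as percent of the plate control, based on the median of replicates, and HCC1569 values were smoothed for positional effects. These came from HCC1569 and TDF cells treated with compounds at 10 µM for 24 h at 37 °C in triplicate, then fixed in 3.7% formaldehyde and stained with a rabbit anti-H1.0 antibody, an AlexaFluor 647 secondary and DAPI.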

TDF [2] = assay: as above
Procedure, shortened: as §1

TDF [3] = assay: H1.0 immunofluorescence intensity relative to DMSO (% of DMSO); higher = stronger H1.0 induction, active = 120 or more
Procedure, shortened: as §1

HCC1569 [4] = assay: H1.0 immunofluorescence intensity relative to DMSO (% of DMSO); higher = stronger H1.0 induction, active = 140 or more
Procedure, shortened: as §1
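For H1.0 immunofluorescence intensity relative to DMSO in this document: TDF is a line of transformed human dermal fibroblasts of mesenchymal origin.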
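For cell number relative to DMSO in this document: TDF denotes transformed human dermal fibroblasts of mesenchymal origin.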

| SMILES | cell number (HCC1569 [1]) | cell number (TDF [2]) | H1.0 immunofluorescence intensity (TDF [3]) | H1.0 immunofluorescence intensity (HCC1569 [4]) |
| --- | --- | --- | --- | --- |
| Cl.OC1CCCCC1N1CCC(c2ccccc2)CC1 (configuration not stated) [Vesamicol hydrochloride] | 99 | 104 | 94.2 (inactive) | 106 (inactive) |
| C[N+]1(C)CCc2cc3c(cc2C1C1OC(=O)c2c1ccc1c2OCO1)OCO3.[Br-] (single isomer, unassigned; (-)) [(-)-Bicuculline methbromide, 1(S), 9(R)] | 101 | 104 | 94.2 (inactive) | 96.4 (inactive) |
| COc1cc2c(c(OC)c1OC)-c1ccc(SC)c(=O)cc1C(NC(C)=O)CC2 (configuration not stated) [Thiocolchicine] | 59.6 | 10.7 | 187 (active) | 155 (active) |
| NC(=S)NN=Cc1coc2ccccc2c1=O.[Cl][Cu][Cl] | 96.2 | 86 | 105 (inactive) | 100 (inactive) |
| Cl.NCC#Cc1ccccc1 [3-Phenylpropargylamine hydrochloride] | 104 | 110 | 80.3 (inactive) | 102 (inactive) |
| Cc1ccccc1-n1c(Cn2cnc3c(N)ncnc32)nc2cccc(C)c2c1=O | 90.8 | 99.7 | 91.9 (inactive) | 102 (inactive) |
| NC(=O)CI [Iodoacetamide] | 47.9 | 33.8 | 134 (active) | 170 (active) |
| CC(=O)NC1CN2CCC(O)C2C(O)C1O (configuration not stated) [6-Acetamido-6-deoxy-castanospermine] | 103 | 103 | 97.2 (inactive) | 87.4 (inactive) |
| CCCCCC(C=CC=CCCCCCCCC(=O)O)OO (configuration not stated) | 99.9 | 108 | 99.2 (inactive) | 94.4 (inactive) |
| CC(CCc1ccccc1)NC(C)C(O)c1ccc(O)cc1.Cl (configuration not stated) [Nylidrin hydrochloride] | 102 | 109 | 92.4 (inactive) | 96.5 (inactive) |
| CC(=O)c1c(O)c(C)c(O)c(Cc2c(O)c3c(c(C(=O)C=Cc4ccccc4)c2O)OC(C)(C)C=C3)c1O [Rottlerin] | 82.5 ± 13 | 77.9 ± 6.9 | 109 (inactive) | 104 (inactive) |
| CCCCCC=CCC=CCC=CC=CC(CCCC(=O)O)OO (configuration not stated) | 101 | 100 | 98.5 (inactive) | 106 (inactive) |
| CS(=O)CCCCN=C=S (configuration not stated) [1-isothiocyanato-4-(methylsulfinyl)butane] | 99.7 | 94.9 | 93.7 (inactive) | 89.6 (inactive) |
| CC(C)CC1C(=O)N2CCCC2C2(O)OC(NC(=O)C3C=C4c5cccc6[nH]c(Br)c(c56)CC4N(C)C3)(C(C)C)C(=O)N12.CS(=O)(=O)O (single isomer, unassigned; (+)) [(+)-Bromocriptine methanesulfonate] | 91.1 | 103 | 96.3 (inactive) | 108 (inactive) |
| Cl.c1ccc2c(N3CCNCC3)cccc2c1 [1-(1-Naphthyl)piperazine hydrochloride] | 99.6 | 94.3 | 105 (inactive) | 106 (inactive) |
| CC1OCC(C[N+](C)(C)C)O1.[I-] (single isomer, unassigned; (+)) [(+)-cis-Dioxolane iodide] | 102 | 103 | 96 (inactive) | 99.6 (inactive) |
| COc1cc2c3cc1Oc1c(OO)c(OC)cc4c1C(Cc1ccc(cc1)Oc1cc(ccc1O)CC3N(C)CC2)N(C)CC4.O=S(=O)(O)O (configuration not stated) [Oxyacanthine sulfate] | 55.6 | 11.7 | 186 (active) | 148 (active) |
| CN1C2CCCC1CC(=O)C2.Cl | 98.6 | 89.2 | 108 (inactive) | 94.5 (inactive) |
| Cc1[nH]c2ccc(O)cc2c1CCN.O=C(O)C=CC(=O)O [2-Methyl-5-hydroxytryptamine maleate] | 106 | 98.7 | 98.3 (inactive) | 85.2 (inactive) |

| SMILES | cell number (HCC1569 [1]) | cell number (TDF [2]) | H1.0 immunofluorescence intensity (TDF [3]) | H1.0 immunofluorescence intensity (HCC1569 [4]) |
| --- | --- | --- | --- | --- |
| CC1C2Cc3ccc(O)cc3C1(C)CCN2CC1CC1 (single isomer, unassigned; (+)) [(+)-Cyclazocine] | 102 | 92.2 | 96.9 (inactive) | 86.8 (inactive) |
| Br.NC1CCc2cc(O)c(O)cc2C1 (configuration not stated) [6,7-ADTN hydrobromide] | 104 | 103 | 93.1 (inactive) | 92.4 (inactive) |
| CC=C1CC(C)C(O)(CO)C(=O)OCC2=CCN3CCC(OC1=O)C23 (configuration not stated) [Retrorsine] | 101 | 115 | 93.8 (inactive) | 90.4 (inactive) |
| CC12Cc3cn[nH]c3CC1CCC1C2CCC2(C)C1CCC2(C)O (configuration not stated) [Stanozolol] | 94.4 | 99.5 | 97.2 (inactive) | 87.3 (inactive) |
| CCN(CC)C(=O)NC1C=C2c3cccc4[nH]cc(c34)CC2N(C)C1.O=C(O)C=CC(=O)O (stereo not drawn) [R(+)-Lisuride hydrogen maleate] | 103 | 117 | 91.4 (inactive) | 92.7 (inactive) |
| Br.C#CCOC(=O)C1=CCCN(C)C1 [Arecaidine propargyl ester hydrobromide] | 100 | 98.1 | 93.1 (inactive) | 92.2 (inactive) |
| N#CC(OC1OC(COC2OC(CO)C(O)C(O)C2O)C(O)C(O)C1O)c1ccccc1 (configuration not stated) [Amygdalin] | 103 | 91.7 | 100 (inactive) | 90.7 (inactive) |
| CCCCC(C#N)(Cn1cncn1)c1ccc(Cl)cc1 (configuration not stated) [Myclobutanil] | 104 | 92.6 | 102 (inactive) | 102 (inactive) |
| O=C1NCN(c2ccccc2)C12CCN(CC1COc3ccccc3O1)CC2 (configuration not stated) [Spiroxatrine] | 98.9 | 105 | 101 (inactive) | 97.4 (inactive) |
| CCCN1CC(CSC)CC2c3cccc4[nH]cc(c34)CC21.CS(=O)(=O)O (configuration not stated) [Pergolide mesylate] | 95.8 | 102 | 93.3 (inactive) | 112 (inactive) |
| CN(C)CCc1ccc(O)cc1.CN(C)CCc1ccc(O)cc1.O=S(=O)(O)O [Hordenine sulfate] | 99.3 | 99.9 | 104 (inactive) | 99.9 (inactive) |
| O=C1CSC(c2ccccc2Cl)c2cc(Cl)ccc2N1 (configuration not stated) | 103 | 105 | 95.3 (inactive) | 115 (inactive) |
| CN1CC(CO)C=C2c3cccc4[nH]cc(c34)CC21 (configuration not stated) [Lysergol] | 100 | 106 | 102 (inactive) | 87.6 (inactive) |
| C=CC1CN2CCC1CC2C(O)c1ccnc2ccccc12 (single isomer, unassigned; (+)) [(+)-Cinchonine] | 101 | 106 | 98.9 (inactive) | 91.1 (inactive) |
| CC12CCC3C(CCC4=C(O)C(=O)CCC43C)C1CCC2=O (configuration not stated) [Formestane] | 105 | 98.1 | 98.3 (inactive) | 111 (inactive) |
| Br.CCCN(CCC)C1CCc2cccc(O)c2C1 (stereo not drawn) [R-(+)-8-Hydroxy-DPAT hydrobromide] | 99.2 | 90.1 | 105 (inactive) | 96.5 (inactive) |
| S=C(NC1CCCCC1)N1CCC(c2cnc[nH]2)CC1 [Thioperamide maleate] | 104 | 100 | 99.8 (inactive) | 94.7 (inactive) |
| CC1=C2CC3C(CC=C4CC(O)CCC43C)C2CCC12OC1CC(C)CNC1C2C (configuration not stated) [Cyclopamine] | 104 | 107 | 94.9 (inactive) | 92 (inactive) |
| COC(=O)CC(O)(CCC(C)(C)O)C(=O)OC1C(OC)=CC23CCCN2CCc2cc4c(cc2C13)OCO4 (configuration not stated) [Harringtonine] | 56.5 | 29.9 | 107 (inactive) | 90 (inactive) |
